ChEMBL document CHEMBL3988442, “University of Dundee, Small-Polar-MMV Screening Library” (2021)
For some assays here: Potency and affinity values are given separately.

Tests used:
Parameters in all cases: scale not given: direction of the effect not stated beside the values
[1] = target: Protein translocase subunit SecA (Escherichia coli (strain K12)) (UniProt P10408); assay: Assay to Identify E. coli SecA ATPase Inhibitors; assay type: functional; conditions: 30 µM
[2] = target: T1, Ubiquitin-activating enzyme e1, putative (Leishmania donovani (strain BPK282A1)) (UniProt E9BSI1); assay: Leishmania donovani Ubiquitin Activating Enzyme (LdE1); assay type: functional; conditions: 30 µM
T1 sequence (whole entry): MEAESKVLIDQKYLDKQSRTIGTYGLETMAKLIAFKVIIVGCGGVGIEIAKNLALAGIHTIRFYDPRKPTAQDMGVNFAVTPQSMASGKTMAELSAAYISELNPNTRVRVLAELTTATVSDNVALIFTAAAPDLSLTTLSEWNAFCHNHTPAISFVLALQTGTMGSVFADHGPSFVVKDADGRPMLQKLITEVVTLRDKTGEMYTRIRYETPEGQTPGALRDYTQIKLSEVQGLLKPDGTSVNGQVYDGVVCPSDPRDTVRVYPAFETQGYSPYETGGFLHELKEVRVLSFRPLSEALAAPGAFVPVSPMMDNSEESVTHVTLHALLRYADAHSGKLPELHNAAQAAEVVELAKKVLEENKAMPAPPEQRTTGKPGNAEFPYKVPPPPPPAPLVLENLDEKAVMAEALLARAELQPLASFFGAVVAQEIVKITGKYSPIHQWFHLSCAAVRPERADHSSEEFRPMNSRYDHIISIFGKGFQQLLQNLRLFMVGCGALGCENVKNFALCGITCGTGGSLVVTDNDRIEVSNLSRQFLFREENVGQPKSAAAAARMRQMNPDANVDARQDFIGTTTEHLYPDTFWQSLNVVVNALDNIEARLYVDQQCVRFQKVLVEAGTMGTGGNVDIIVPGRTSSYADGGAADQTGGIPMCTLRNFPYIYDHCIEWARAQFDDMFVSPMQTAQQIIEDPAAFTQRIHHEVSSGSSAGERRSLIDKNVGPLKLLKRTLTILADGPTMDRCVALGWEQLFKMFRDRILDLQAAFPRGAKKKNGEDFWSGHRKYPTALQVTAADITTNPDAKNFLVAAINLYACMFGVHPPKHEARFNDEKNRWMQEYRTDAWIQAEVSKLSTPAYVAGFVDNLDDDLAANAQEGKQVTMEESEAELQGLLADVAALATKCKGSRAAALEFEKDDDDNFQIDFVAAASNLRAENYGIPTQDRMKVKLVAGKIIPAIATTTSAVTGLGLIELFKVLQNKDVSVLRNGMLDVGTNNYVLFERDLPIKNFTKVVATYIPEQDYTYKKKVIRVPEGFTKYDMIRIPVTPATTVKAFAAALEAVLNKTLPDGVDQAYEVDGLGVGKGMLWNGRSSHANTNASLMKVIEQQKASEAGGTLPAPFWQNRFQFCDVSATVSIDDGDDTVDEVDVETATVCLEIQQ

[3] = target: AMP-activated protein kinase, AMPK (Homo sapiens) (UniProt P54646+O43741+P54619+Q9UGJ0+Q9Y478+Q13131+Q9UGI9); assay: AMP-dependent Kinase enzyme assay. An in vitro enzyme assay that detects ADP turnover that is directly proportional to AMPK activity. This uses naive AMPK that is activated during the assay with MK-8722; assay type: functional; conditions: 30 µM
[4] = target: Sialic acid-binding Ig-like lectin 9 (Homo sapiens) (UniProt Q9Y336); assay: Hs-Siglec9 ALPHAscreen SOP 20170721; conditions: 10 µM
Trypanosoma cruzi = assay: Trypanosoma cruzi phosphomannomutase and mannose-1-phosphate guanylyltransferase assay; assay type: functional; conditions: 10 µM
[5] = target: T2, Arginase-2, mitochondrial (Homo sapiens) (UniProt P78540); assay: in vitro enzyme assay to detect the production of urea directly proportional to the activity of Arginase II; assay type: functional; conditions: 33.3 µM; further: in the data most compounds retested in dose-response had high values
T2 sequence (whole entry): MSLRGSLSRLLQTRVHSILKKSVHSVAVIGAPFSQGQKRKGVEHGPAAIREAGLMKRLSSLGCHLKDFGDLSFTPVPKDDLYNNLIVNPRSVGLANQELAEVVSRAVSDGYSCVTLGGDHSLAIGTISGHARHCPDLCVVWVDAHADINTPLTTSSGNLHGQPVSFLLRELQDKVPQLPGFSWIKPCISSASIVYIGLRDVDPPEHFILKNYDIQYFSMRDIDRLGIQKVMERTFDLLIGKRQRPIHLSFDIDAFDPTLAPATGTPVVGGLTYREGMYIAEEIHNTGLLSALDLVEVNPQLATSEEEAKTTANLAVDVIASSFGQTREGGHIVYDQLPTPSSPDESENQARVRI

[6] = target: T3, Proteasome subunit beta (Trypanosoma cruzi) (UniProt O96673); assay: Trypanosoma cruzi proteasome chymotrypsin-like activity (TcProtChymo) assay.; further: in the data most compounds retested in dose-response had high values; assay type: functional; conditions: 9.37 µM
T3 sequence (whole entry): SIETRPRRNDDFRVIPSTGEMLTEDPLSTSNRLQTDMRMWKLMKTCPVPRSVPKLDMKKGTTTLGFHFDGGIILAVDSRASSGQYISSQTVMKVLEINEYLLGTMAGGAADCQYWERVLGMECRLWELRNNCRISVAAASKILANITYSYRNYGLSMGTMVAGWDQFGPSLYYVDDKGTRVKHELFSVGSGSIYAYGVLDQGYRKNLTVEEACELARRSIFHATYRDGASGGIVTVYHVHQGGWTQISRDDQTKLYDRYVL

Homo sapiens = species: Homo sapiens; assay: To identify inhibition of the IFN signalling (Jak-Stat) pathway via expression of an eGFP reporter gene under the control of an IFN-stimulated response element (ISRE) containing MxA promoter.; assay type: functional; conditions: 30 µM
[7] = target: T4, Tyrosyl-tRNA synthetase, putative (Trypanosoma cruzi (strain CL Brener)) (UniProt Q4DSP6); assay: Trypanosoma cruzi tyrosyl tRNA synthetase (TcYRS) _High Tyrosine SOP; assay type: functional; conditions: 30 µM; further: in the data most compounds retested in dose-response had high values
T4 sequence (whole entry): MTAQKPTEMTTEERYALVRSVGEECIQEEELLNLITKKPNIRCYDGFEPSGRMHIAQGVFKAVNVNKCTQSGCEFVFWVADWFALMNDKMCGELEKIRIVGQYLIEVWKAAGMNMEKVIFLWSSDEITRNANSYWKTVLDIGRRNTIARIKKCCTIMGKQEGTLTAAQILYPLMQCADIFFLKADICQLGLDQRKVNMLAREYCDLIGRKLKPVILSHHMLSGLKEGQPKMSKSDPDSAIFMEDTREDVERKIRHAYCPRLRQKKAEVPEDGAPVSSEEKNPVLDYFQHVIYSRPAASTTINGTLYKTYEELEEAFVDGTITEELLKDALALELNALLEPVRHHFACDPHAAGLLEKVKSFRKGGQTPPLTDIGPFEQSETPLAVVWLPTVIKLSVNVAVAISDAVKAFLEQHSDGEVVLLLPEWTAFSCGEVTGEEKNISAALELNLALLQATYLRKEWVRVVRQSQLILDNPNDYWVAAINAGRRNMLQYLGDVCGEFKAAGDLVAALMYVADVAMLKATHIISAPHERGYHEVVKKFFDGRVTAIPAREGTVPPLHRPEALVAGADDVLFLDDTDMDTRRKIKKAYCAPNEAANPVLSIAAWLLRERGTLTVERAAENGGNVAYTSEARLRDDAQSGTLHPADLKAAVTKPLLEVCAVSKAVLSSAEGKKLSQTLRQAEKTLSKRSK

[8] = target: T4, Tyrosyl-tRNA synthetase, putative (Trypanosoma cruzi (strain CL Brener)); assay: Trypanosoma cruzi tyrosyl tRNA synthetase (TcYRS) SOP; assay type: functional; conditions: 30 µM
[9] = target: Chromo domain-containing protein 1 (Saccharomyces cerevisiae (strain ATCC 204508 / S288c) (Baker's yeast)) (UniProt P32657); assay: ScCHD-1 Enzyme Inhibition Assay; assay type: functional; conditions: 30 µM; further: in the data most compounds retested in dose-response had high values
Sequence of Chromo domain-containing protein 1 (Saccharomyces cerevisiae (strain ATCC 204508 / S288c) (Baker's yeast)) (P32657 whole entry, the tested form may be a part): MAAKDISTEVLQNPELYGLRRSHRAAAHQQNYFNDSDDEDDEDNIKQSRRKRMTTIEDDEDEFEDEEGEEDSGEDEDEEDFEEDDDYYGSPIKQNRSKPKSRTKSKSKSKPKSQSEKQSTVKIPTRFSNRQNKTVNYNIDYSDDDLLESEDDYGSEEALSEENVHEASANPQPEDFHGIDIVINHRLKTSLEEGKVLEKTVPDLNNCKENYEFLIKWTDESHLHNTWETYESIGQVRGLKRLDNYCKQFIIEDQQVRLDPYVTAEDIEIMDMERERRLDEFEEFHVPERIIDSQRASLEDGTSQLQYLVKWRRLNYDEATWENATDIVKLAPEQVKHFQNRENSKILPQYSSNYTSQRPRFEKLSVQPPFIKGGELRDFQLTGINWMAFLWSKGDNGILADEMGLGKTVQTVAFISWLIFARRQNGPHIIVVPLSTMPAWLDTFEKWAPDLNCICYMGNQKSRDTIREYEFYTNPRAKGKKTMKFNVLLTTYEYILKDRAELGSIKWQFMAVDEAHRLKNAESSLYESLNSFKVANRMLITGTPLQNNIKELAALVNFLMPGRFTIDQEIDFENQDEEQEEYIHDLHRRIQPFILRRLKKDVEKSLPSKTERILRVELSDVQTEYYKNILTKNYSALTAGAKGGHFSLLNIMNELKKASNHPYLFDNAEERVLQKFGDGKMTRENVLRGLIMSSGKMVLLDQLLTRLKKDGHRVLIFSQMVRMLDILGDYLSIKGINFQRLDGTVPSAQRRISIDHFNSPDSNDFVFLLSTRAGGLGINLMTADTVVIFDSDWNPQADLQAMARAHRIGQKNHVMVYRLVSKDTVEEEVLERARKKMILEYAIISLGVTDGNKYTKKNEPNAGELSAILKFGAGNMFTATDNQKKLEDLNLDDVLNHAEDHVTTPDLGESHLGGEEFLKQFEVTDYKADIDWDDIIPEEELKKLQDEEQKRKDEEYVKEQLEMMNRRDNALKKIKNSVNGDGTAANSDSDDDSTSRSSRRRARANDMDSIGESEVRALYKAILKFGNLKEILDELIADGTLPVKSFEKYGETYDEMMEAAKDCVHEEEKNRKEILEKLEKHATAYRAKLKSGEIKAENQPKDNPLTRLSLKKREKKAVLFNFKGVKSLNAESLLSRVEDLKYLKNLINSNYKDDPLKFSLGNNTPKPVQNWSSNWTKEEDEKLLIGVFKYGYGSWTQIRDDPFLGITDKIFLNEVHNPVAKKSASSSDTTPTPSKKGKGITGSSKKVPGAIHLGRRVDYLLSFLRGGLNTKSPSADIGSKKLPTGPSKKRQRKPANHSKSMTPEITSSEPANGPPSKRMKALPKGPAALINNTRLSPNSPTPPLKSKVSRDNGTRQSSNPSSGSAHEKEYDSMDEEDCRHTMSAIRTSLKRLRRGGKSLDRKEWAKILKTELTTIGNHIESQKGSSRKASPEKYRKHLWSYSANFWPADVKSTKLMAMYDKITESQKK

Sequence of Protein translocase subunit SecA (Escherichia coli (strain K12)) (P10408 whole entry): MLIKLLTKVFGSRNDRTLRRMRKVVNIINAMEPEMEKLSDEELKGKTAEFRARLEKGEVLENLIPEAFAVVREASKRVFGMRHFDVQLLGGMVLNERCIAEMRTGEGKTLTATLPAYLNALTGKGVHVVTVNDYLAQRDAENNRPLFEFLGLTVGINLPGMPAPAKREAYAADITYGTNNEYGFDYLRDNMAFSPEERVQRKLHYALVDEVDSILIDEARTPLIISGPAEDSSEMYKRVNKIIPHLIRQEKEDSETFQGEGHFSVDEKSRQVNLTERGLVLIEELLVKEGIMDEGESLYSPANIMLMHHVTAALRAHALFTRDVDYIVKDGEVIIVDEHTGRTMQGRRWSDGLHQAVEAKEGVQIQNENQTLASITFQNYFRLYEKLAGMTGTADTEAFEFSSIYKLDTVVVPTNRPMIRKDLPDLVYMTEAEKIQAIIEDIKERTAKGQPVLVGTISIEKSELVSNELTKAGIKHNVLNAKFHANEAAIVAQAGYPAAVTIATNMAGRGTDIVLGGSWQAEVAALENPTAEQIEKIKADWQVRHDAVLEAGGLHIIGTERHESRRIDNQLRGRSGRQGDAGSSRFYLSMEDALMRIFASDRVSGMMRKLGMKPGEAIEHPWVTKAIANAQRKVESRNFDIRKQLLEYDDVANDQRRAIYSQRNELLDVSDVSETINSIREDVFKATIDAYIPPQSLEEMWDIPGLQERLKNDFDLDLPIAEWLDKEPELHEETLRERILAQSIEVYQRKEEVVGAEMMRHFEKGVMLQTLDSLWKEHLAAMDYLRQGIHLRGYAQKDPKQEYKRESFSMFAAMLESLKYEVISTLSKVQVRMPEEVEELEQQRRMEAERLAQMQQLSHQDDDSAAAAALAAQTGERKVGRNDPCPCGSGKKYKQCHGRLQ
Sequence of Sialic acid-binding Ig-like lectin 9 (Homo sapiens) (Q9Y336 whole entry): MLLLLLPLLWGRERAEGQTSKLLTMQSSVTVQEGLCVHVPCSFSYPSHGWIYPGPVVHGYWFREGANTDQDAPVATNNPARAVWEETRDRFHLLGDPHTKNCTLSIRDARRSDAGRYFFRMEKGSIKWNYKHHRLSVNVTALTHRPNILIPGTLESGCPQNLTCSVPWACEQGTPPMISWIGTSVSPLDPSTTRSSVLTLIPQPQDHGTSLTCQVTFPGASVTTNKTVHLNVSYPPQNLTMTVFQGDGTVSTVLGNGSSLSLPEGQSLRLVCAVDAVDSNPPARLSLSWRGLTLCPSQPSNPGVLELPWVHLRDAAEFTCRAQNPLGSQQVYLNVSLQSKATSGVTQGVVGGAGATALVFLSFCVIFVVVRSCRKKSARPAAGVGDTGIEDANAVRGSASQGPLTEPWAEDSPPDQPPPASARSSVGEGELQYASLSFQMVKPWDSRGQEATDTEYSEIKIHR

| Compound | Percent Effect [1] [%] | Percent Effect [2] [%] | Percent Effect [3] [%] | Percent Effect [4] [%] | Percent Effect (Trypanosoma cruzi) [%] | Percent Effect [5] [%] | Percent Effect [6] [%] | Percent Effect (Homo sapiens) [%] | Percent Effect [7] [%] | Percent Effect [8] [%] | Percent Effect [9] [%] |
| --- | --- | --- | --- | --- | --- | --- | --- | --- | --- | --- | --- |
| Cc1cc(C(=O)NCC2COCc3c(C)nnn3C2)no1 (configuration not stated) | -6.44 | 2.6 | -3 | 3.99 | -0.295 | -9.65 | 7.65 | -19 | 2.15 | 11.1 | -0.439 |
| CCOc1ccc(N2CCCN=C2NC(=O)c2ccccc2C)cc1 | -3.08 | 7.79 | -2.01 | 4.38 | -0.0983 | -5.52 | 9.98 | -13.7 | 6.45 | 16.1 | 106 |
| Cc1cc(C)n(CCC(=O)N2CCC(c3nc(C(C)C)no3)CC2)n1 | -2.78 | 20.8 | 4.41 | 11.6 | 5.8 | -40 | 16.5 | -3.55 | 6.45 | 18.5 | -7.45 |
| COc1c(CNCc2ccc(C(=O)N(C)C)cc2)c(C)nn1C | -4.19 | 1.27 | 7.36 | -0.0396 | 2.97 | 1.07 | 8.23 | 27.1 | 3.12 | 7.59 | -4.86 |
| CCn1nc(C)c2ncnc(NCC(=O)N3CCOCC3)c21 | -1.89 | 9.33 | -3.08 | 10.4 | 2.55 | -8.28 | 14.4 | 30.3 | -28.6 | 5.13 | -9.1 |
| CC(=O)Nc1nc(CN2CCCCC2Cn2cccn2)cs1 (configuration not stated) | -4.14 | 5.26 | 3.07 | -1.3 | -0.0974 | -1.18 | 10.8 | 20.7 | 9.57 | 15.6 | -6.41 |
| Cc1ccc(OCCCNC(=O)NC(C)c2nncn2C)cc1 (configuration not stated) | -4.22 | 13 | 6.68 | -5.15 | 4.41 | 4.42 | 8 | -0.0367 | 7.62 | 18.8 | -17.6 |
| O=C(c1cscn1)N1C[C@@H]2C[C@@H](c3nnc(C4CC4)o3)O[C@@H]2C1 | 1.55 | 7.79 | 2.51 | -3.79 | -10.2 | 22.6 | 10.4 | 7.19 | -1.06 | 6.41 | -7.72 |
| O=C(c1cnccn1)N1CCOC2(CCN(Cc3ccsc3)CC2)C1 | -1.55 | 0 | 2.03 | 7.22 | 1.16 | -52.1 | 0 | -18.7 | 2.08 | 2.5 | -4.34 |
| CCc1noc(CN2CCCN(C(N)=O)CC2)n1 | -0.23 | 0 | 5.45 | 11.3 | -6.7 | 4.94 | 5.98 | 21.4 | -1.48 | -8.86 | -6.21 |
| Cc1nn(C)c2c(N3CCN(C(=O)C4CCC4)CC3)ncnc12 | -0.898 | 9.33 | 2.37 | -1.34 | -6.48 | -2.99 | 13.7 | 14.9 | -15.9 | 15.4 | -9.22 |
| CCN1CCN(C(=O)C(C)N2CCN(Cc3nccn3C)CC2)CC1 (configuration not stated) | -3.29 | 2.7 | -1.16 | 6.16 | 6.59 | -4.99 | 1.08 | -7.4 | 0.99 | 3.66 | 2.46 |
| CC(C)Oc1ccccc1C1CC(=O)Nc2c1cnn2C (configuration not stated) | -2.1 | -15.8 | 7.56 | 5.91 | -3.21 | -7.1 | 15.6 | 15.6 | -2.13 | 2.6 | -0.488 |
| Cc1nc(C)c(CC(=O)Nc2nnc(C)s2)c(=O)[nH]1 | -0.0632 | -13.2 | -1.32 | 2.92 | 2.82 | 1.15 | 7.85 | 0.477 | 4.41 | 21.9 | -10.9 |
| O=S(=O)(CCN1CCOC(Cn2cccn2)C1)C(F)(F)F (configuration not stated) | -0.0845 | 24.1 | 13.4 | -1.22 | 2.97 | -1.5 | 18.4 | 30.2 | 8.33 | 12.7 | 61.7 |
| O=C1COc2cc(C(=O)NS(=O)(=O)c3ccccc3F)ccc2N1 | -1.86 | 2.63 | 3.61 | -9.82 | -3.46 | -3.6 | 5.16 | -3.9 | -4.43 | -11.1 | 2.83 |
| O=C(C1CC1)N1CCCC1C1CCN(Cc2ccccc2)CC1 (configuration not stated) | -2.89 | 2.63 | 6.02 | -2.3 | 0.682 | -4.73 | 4.31 | -4.47 | 4.25 | 5.2 | -2.33 |
| COC(=O)c1ccc(C(=O)NS(=O)(=O)c2cncc(Br)c2)cc1 | -4.86 | 0 | 0.578 | 3.83 | -2.9 | -0.952 | 15.7 | 26.4 | -0.529 | 2.44 | -0.393 |
| CCc1cnc(CN2CCCC2c2noc(C3CC3)n2)o1 (configuration not stated) | -2.28 | 10.8 | -15.2 | -4.49 | 5.94 | -18.4 | 23.6 | 25.5 | 9.36 | 18.5 | -9.7 |
| CCS(=O)(=O)N1CCC(c2nnc(CN3CCOCC3)n2C)CC1 | -3.22 | 18.7 | -2.94 | 20 | 3.8 | 5.73 | 14.5 | 3.52 | 9.29 | 21 | -5.76 |
| COc1cc(CC(O)CO)c(OC)c2c1OCO2 (configuration not stated) | -6.55 | 14.7 | -12.3 | 4.03 | 6.29 | -12.5 | 9.8 | 5.7 | 8.47 | 15.4 | -21.2 |
| CCc1nc(CCNC(=O)Nc2cc(C(N)=O)sc2C)cs1 | -6.09 | 0 | -8.97 | -2.52 | -4.19 | -1.56 | 3.14 | 19.9 | -0.546 | -3.7 | 4.38 |
